NTMT1 inhibitor = Primary qHTS for Inhibitors of N-terminal methyltransferase 1 (NTMT1): MTaseGlo Assay. N-terminal Xaa-Pro-Lys N-methyltransferase 1 (Homo sapiens), Q9BV86. actives 2.5% (n = 59,000). Potency, µM (highest dose often 114 µM), inactives show top-dose activity change, negative = inhibition, hits mostly inhibitors. NTMT1 MTase-Glo SAH luminescence, purified enzyme;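 also: potency is read from the fitted curve at half-maximal effect; plate controls were DMSO vehicle for no effect and no enzyme for full effect; nearly all actives have a fitted effect of over 65% in size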
Target sequence (Q9BV86 whole entry, looked up): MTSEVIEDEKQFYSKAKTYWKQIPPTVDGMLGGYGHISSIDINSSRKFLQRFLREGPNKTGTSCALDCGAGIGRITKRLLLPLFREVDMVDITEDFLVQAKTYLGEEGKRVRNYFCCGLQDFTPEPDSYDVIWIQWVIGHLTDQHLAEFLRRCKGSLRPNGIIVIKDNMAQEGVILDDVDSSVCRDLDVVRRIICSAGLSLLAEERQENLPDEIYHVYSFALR
B2AR arrestin ag = qHTS assay of beta-arrestin-biased ligands of beta2-adrenergic receptor: NCGC Sytravon Library Screen. HTLA Tango cells, beta-arrestin recruitment, luciferase luminescence, 18 h. Potency, µM (series often up to 46.1 µM), most hits filed as activators. 44,000 tested, under 10 active;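 also: potency is read from the fitted curve at half-maximal effect; 0% = DMSO and full agonism = EC100 isoproterenol or metaproterenol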
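Ligand-induced beta-arrestin recruitment to recombinant beta2-AR is measured via a tTA-driven luciferase reporter in Tango cells after 18 hr compound exposure at 37 degrees C. Concentrations span up to 46 microM.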
TSG101-PTAP inh = qHTS Validation Assay for Inhibitors of HIV-1 Budding by Blocking the Interaction of PTAP/TSG101: Sytravon Library Screen; Tumor susceptibility gene 101 protein (Homo sapiens), Q99816; Fluorescence polarization, FITC-PTAP peptide/Tsg101, 20 min; Potency, µM (top dose mostly 115 µM), usual class: inhibitors; 44,000 tested, under 10 active; AID 1347069, 2019; also: potency is read from the fitted curve at half-maximal effect; 0% is about no effect
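Fluorescence polarization binding of Tsg101 binding domain (10 uM final) to FITC-labeled PTAP-motif peptide (50 nM final) in HEPES pH 7.5/NaCl/Tween 20/EDTA/TCEP buffer; 20 min at r.t. Actives by curve class, <25 µM, efficacy <60% inhibition.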
SKOV3 invasion = Primary qHTS assay for Inhibitors of ovarian cancer metastasis using an organotypic tumor microenvironment (TME) model | SKOV3ip1-GFP adhesion/invasion on 3D omental model, fluorescence | Potency, µM (highest dose often 45.8 µM), for inactives: at the top dose activity change, negative = inhibition, usual class: inhibitors | actives 0.1% (n = 46,000);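 also: potency is read from the fitted curve at half-maximal effect; plate controls were DMSO wells for no effect and tomatine positive control wells for full effect; nearly all actives have a fitted effect of over 65% in size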
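Primary human omental fibroblast/mesothelial 3D culture pre-formed 48 h. SKOV3ip1-GFP cells added with compounds (0.36-46 umol/L), incubated 2 h RT/16 h 37 C, fixed; GFP cells quantified at 488/509 nm.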
GPR32 ag = qHTS for Agonists of Human Resolvin D1 Receptor DRV1; actives 2.5% (n = 48,000); activation, % at 76.9 µM; CHO-K1 GPR32 beta-arrestin PathHunter luminescence, 90 min; zero percent set by DMSO-only wells; Probable G-protein coupled receptor 32 (Homo sapiens), O75388;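 active = activation of at least 60% and not above a set upper limit, about 1 call in 100 departs from these limits; inconclusive = activation of 40% to 60%, or above that upper limit; inactive = activation under 40%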; also: 0% is about no effect
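Engineered CHO-K1 line co-expressing GPR32-ProLink and EA-beta-arrestin. Compound treatment lasted 90 min at 37 °C. Luminescence was recorded after 1 h with substrate at ambient temperature, relative to DMSO basal wells.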
GALK inhibitor = qHTS Assay for Inhibitors of Human Galactokinase (GALK): NCGC Sytravon Library Screen. P51570. recombinant GALK, Kinase-Glo ATP luminescence, 1 h. Potency, µM (titrated, usually from 57.5 µM), inactives show at the highest dose activity, negative = inhibition, hits mostly inhibitors. 44,000 tested, under 10 active. AID 1347072, 2019;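 also: plate controls were full GALK reaction for no effect and reaction lacking GALK for full effect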
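5 nM GALK with 35 µM ATP and 100 µM galactose in HEPES pH 8.0, MgCl2, NaCl, DTT, BSA; 1 h RT reaction, remaining ATP detected by Kinase-Glo Plus luminescence after 10 min; qHTS concentration series.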
Sfp PPTase inh = qHTS Assay for Inhibitos of Bacillus subtilis Sfp phosphopantetheinyl transferase (PPTase): Chemistry Optimization Followup. shares compounds with NTMT1 inhibitor. purified Sfp PPTase enzyme activity, qHTS. Potency, µM (titrated, usually from 114 µM), for the others: at the top dose activity change, negative = inhibition, actives largely listed as inhibitors. actives 78% (n = 230)
HM489 growth = qHTS for Inhibitos of Bacillus subtilis Sfp phosphopantetheinyl transferase (PPTase): Chemistry Optimization Followup in B. Subtilis HM489 | shares compounds with NTMT1 inhibitor | B. subtilis HM489 (acpS-) growth, BacTiter-Glo, 5 h | Potency, µM (titrated, usually from 114 µM), inactives show at the top dose activity change, negative = inhibition, most hits filed as inhibitors | actives 50% (n = 220)
Sfp PPTase gel = Gel-Based Assay for Inhibitos of Bacillus subtilis Sfp phosphopantetheinyl transferase (PPTase): Chemistry Optimization Followup; shares compounds with NTMT1 inhibitor; purified Sfp PPTase, gel-based product detection; Potency, µM (highest dose often 250 µM), inactives show at the highest dose activity change, negative = inhibition, actives largely listed as inhibitors; actives 54% (n = 220); AID 540355, 2011
Sfp inh SAR2 = qHTS Assay for Inhibitors of Bacillus subtilis Sfp phosphopantetheinyl transferase (PPTase): SAR Round 2; shares compounds with NTMT1 inhibitor; purified Sfp enzyme, PPTase activity, qHTS; Potency, µM (highest dose often 57.1 µM), inactives show top-dose activity change, negative = inhibition, usual class: inhibitors; actives 87% (n = 230); AID 602370, 2012
HSD17B4 inh = Extended Characterization of HPGD Inhibitors: Counterscreen Against HSD17b4; shares compounds with NTMT1 inhibitor; purified HSD17B4, estradiol/NAD+, NADH fluorescence; Potency, µM (highest dose often 57.1 µM), for inactives: top-dose activity change, negative = inhibition, usual class: inhibitors; actives 10% (n = 230); AID 743187, 2013
ALDH1A1 counter = Extended Characterization of HPGD Inhibitors: Counterscreen Against ALDH1A1 | shares compounds with NTMT1 inhibitor | recombinant ALDH1A1, NADH fluorescence, propionaldehyde/NAD+ | Potency, µM (highest dose often 57.1 µM), for the others: at the top dose activity change, negative = inhibition, usual class: inhibitors | actives 93% (n = 230) | AID 743195, 2013
Target sequence (P00352 whole entry, looked up): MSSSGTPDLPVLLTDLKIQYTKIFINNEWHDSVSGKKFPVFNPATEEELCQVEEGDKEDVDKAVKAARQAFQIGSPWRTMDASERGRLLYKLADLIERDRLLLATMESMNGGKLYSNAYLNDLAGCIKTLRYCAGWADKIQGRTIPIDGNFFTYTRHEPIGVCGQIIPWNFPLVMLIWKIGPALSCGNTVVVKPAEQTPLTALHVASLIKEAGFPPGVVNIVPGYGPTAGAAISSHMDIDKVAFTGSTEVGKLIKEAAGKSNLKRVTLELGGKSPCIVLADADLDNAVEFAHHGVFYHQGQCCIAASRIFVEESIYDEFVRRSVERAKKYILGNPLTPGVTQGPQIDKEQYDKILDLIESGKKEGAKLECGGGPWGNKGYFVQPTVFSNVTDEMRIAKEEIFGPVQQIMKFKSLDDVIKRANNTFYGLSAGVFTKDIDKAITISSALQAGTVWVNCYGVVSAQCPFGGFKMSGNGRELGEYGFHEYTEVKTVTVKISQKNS
NNMT counter = Counterscreen qHTS for Inhibitors of N-terminal methyltransferase 1 (NTMT1): NNMT MTaseGlo assay; shares compounds with NTMT1 inhibitor; NNMT MTase-Glo luminescence, SAH detection; Potency, µM (doses to about 57.1 µM), inactives show top-dose activity, negative = inhibition, usual class: inhibitors; actives 10% (n = 120)
Starred values were filed as active, the others as inactive; [ ] = dose if it differs, or a comment. In the library only some 3.8% were active in any assay of this set; here they are far more common. Unless noted, calls follow the shape of the dose curve; as a rule, active = well fitted curve in the direction sought with a large enough effect; inconclusive = small, poorly fitted or top-dose-only effect, or another doubt; inactive = no such curve, though single readings can be large; an effect the other way counts as inactive or inconclusive.

Screening Cc1cc(C)nc(NC(=S)N2CCN(c3ncnc4sccc34)CC2)c1 returned NTMT1 inhibitor -21%[57.5 µM], Sfp PPTase inh 5.9µM*, HM489 growth inconclusive, Sfp PPTase gel 40µM*, Sfp inh SAR2 1.8µM*, HSD17B4 inh -24% and ALDH1A1 counter 9.6µM*.
For COC(=O)c1c(NC(=O)CCCOc2cccc(C)c2)sc2c1CCC2 the results were NTMT1 inhibitor -10%, B2AR arrestin ag inactive, TSG101-PTAP inh inactive, SKOV3 invasion -2%, GPR32 ag -3 and GALK inhibitor -17%.
Screening Cc1cc(C)nc(NC(=S)N2CCN(c3cc(Cl)c(Cl)c(Cl)c3)CC2)c1 returned NTMT1 inhibitor inconclusive, Sfp PPTase inh 1.5µM*, HM489 growth 8%, Sfp PPTase gel 10µM*, Sfp inh SAR2 0.36µM*, HSD17B4 inh -8% and ALDH1A1 counter 6.1µM*.
For C/C(=N\N=C(N)N)c1cc(NC(=O)CCCCCCCCC(=O)Nc2cc(/C(C)=N/N=C(N)N)cc(/C(C)=N/N=C(N)N)c2)cc(/C(C)=N/N=C(N)N)c1 the results were NTMT1 inhibitor 5.6µM* and NNMT counter inconclusive.
`COc1ccc(OCC(O)Cn2c(=N)n(CCN3CCCCC3)c3ccccc32)cc1` (stereo unspecified) gave NTMT1 inhibitor -7%, B2AR arrestin ag inactive, TSG101-PTAP inh inactive, SKOV3 invasion inconclusive, GPR32 ag 4 and GALK inhibitor inconclusive.
For Cc1ccnc(NC(=O)C(C)c2cccc(C(=O)c3ccccc3)c2)c1 (stereo unspecified) the results were NTMT1 inhibitor 6%[57.5 µM].
For Cc1ccnc(NC(=S)N2CCc3ccccc3C2)c1 the results were NTMT1 inhibitor inconclusive, Sfp PPTase inh 9.4µM*, HM489 growth 33µM*, Sfp PPTase gel 3.2µM*, Sfp inh SAR2 1µM*, HSD17B4 inh 47% and ALDH1A1 counter 3µM*.
For COc1ccc(N2CCN(C(=O)Nc3cccc(C(F)(F)F)c3)CC2)cc1 the results were NTMT1 inhibitor inconclusive, B2AR arrestin ag inactive, TSG101-PTAP inh inactive, SKOV3 invasion -1%, GPR32 ag 28 and GALK inhibitor 6%.
For COc1cccc(CNC(=O)c2cccc(NC(=O)c3nsc4ccccc34)c2)c1 the results were NTMT1 inhibitor 13%, B2AR arrestin ag inactive, TSG101-PTAP inh inactive, SKOV3 invasion -15%, GPR32 ag -10 and GALK inhibitor 0%.
Screening Cc1ccc(NC(=O)c2c(C)oc3ncnc(N4CCCCC4)c23)cc1Cl returned NTMT1 inhibitor 4%, B2AR arrestin ag inactive, TSG101-PTAP inh inactive, SKOV3 invasion 10%, GPR32 ag 4 and GALK inhibitor 4%.
Screening CCCn1c(=O)c2sccc2n2c(CCCC(=O)Nc3ccc(Oc4ccc(Cl)cc4)cc3)nnc12 returned NTMT1 inhibitor 9%, B2AR arrestin ag inactive, TSG101-PTAP inh inactive, SKOV3 invasion -2%, GPR32 ag -9 and GALK inhibitor 7%.
Screening Cc1cc(C)nc(NC(=S)N2CCN(c3nccc(C(F)(F)F)n3)CC2)c1 returned NTMT1 inhibitor inconclusive, Sfp PPTase inh 2.1µM*, HM489 growth inconclusive, Sfp PPTase gel 3.2µM*, Sfp inh SAR2 1.1µM*, HSD17B4 inh inconclusive and ALDH1A1 counter 17µM*.
CC(C)(C)c1ccc(C(=O)NC(Cc2c[nH]c3ccccc23)C(=O)OCC(=O)c2ccc(Br)cc2)cc1 (stereo unspecified) was read as NTMT1 inhibitor -2%, B2AR arrestin ag inactive, TSG101-PTAP inh inactive, SKOV3 invasion 26%, GPR32 ag -16 and GALK inhibitor -2%.
For Cc1cc(C)nc(NC(=S)N2CCN(c3ccc4occc4c3)CC2)c1 the results were NTMT1 inhibitor inconclusive, Sfp PPTase inh 3.7µM*, HM489 growth inconclusive, Sfp PPTase gel 4µM*, Sfp inh SAR2 4.6µM*, HSD17B4 inh inconclusive and ALDH1A1 counter 17µM*.

Screening data as filed in PubChem BioAssay.
